The list is not random: actives were taken first. Their share in the collection is about 19%.
KB-V1 cytotox = qHTS assay for MDR1-selective chemotherapeutics: Primary screen using the drug-selected MDR subline cells KB-V1 | actives 3.4% (n = 400,000) | AID 1347076, 2019 | KB-V1 MDR cells viability, CellTiter-Glo, 72 h | Potency, µM (series often up to 46.1 µM), usual class: cytotoxic; also: nearly all actives have a fitted effect of over 60% in size
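Cells of the MDR subline KB-V1 are plated, dosed with compound at multiple concentrations, and incubated 72 h at 37 degrees C; CellTiter-Glo is then added and luminescence read after 10 min.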
HT1080NT lethal = qHTS for induction of synthetic lethality in tumor cells producing 2HG: qHTS for the HT-1080-NT fibrosarcoma cell line | HT-1080-NT fibrosarcoma viability, CellTiter-Glo ATP luminescence, 48 h | Potency, µM (highest dose often 46.1 µM), most hits filed as cytotoxic | actives 1.6% (n = 360,000) | AID 686970, 2013;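 also: NT is the 2HG producing partner of a matched IDH1 knockdown line; nearly all actives have a fitted effect of over 55% in size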
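Luminescent CellTiter-Glo readout after 48 hours of compound exposure at 37 degrees C defined viability of HT-1080-NT cells. Activity was normalized to DMSO wells and cell-free media wells; concentration-response curves were fitted and assigned curve classes.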
DT40 TDP1 no CPT = qHTS for Inhibitors of human tyrosyl-DNA phosphodiesterase 1 (TDP1): qHTS in cells in absence of CPT. AID 686978, 2013. DT40 Tdp1-/- hTDP1 cells, no CPT, ATP luminescence, 48 h. Potency, µM (doses to about 46.2 µM), usual class: inhibitors. actives 15% (n = 420,000); also: nearly all actives have a fitted effect of over 55% in size
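A cellular qHTS used chicken DT40 cells lacking endogenous Tdp1 but carrying stably transfected human TDP1. Compounds were applied without camptothecin, and cell growth kinetics were judged by ATP-dependent luminescence after ≥48 hr.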
HT1080 IDH1KD tx = qHTS for induction of synthetic lethality in tumor cells producing 2HG: qHTS for the HT-1080-IDH1KD cell line. AID 686971, 2013. Potency, µM (doses to about 46.1 µM), hits mostly cytotoxic. HT-1080 IDH1 knockdown viability, ATP luminescence, 48 h. actives 2% (n = 360,000)
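Assay cells: HT-1080 with IDH1 knockdown, 750 per well, RPMI/5% FBS. Exposure: 48 h at 37 °C following 2 h pre-incubation. Read: CellTiter-Glo luminescence; fitted concentration-response, curve class assigned.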
KB-3-1 tox = qHTS assay for MDR1-selective chemotherapeutics: Primary screen using the parental adenocarcinoma cell KB-3-1; KB-3-1 viability, CellTiter-Glo ATP luminescence, 72 h; Potency, µM (series often up to 46.1 µM), usual class: cytotoxic; actives 1.4% (n = 400,000); AID 1347075, 2019; also: nearly all actives have a fitted effect of over 60% in size
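KB-3-1 parental drug-naive adenocarcinoma cells in DMEM/10% FBS, incubated 72 h at 37 C with pin-transferred compounds across a concentration series. Viability by CellTiter-Glo luminescence; concentration-response curves fitted after normalization.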
TDP1 cell CPT = qHTS for Inhibitors of human tyrosyl-DNA phosphodiesterase 1 (TDP1): qHTS in cells in presence of CPT. Potency, µM (top dose mostly 46.2 µM), most hits filed as inhibitors. actives 12% (n = 420,000). AID 686979, 2013. chicken DT40 Tdp1-/-;hTDP1 cells + 20 nM CPT, ATP luminescence, 48 h; also: nearly all actives have a fitted effect of over 55% in size
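Cell growth measured by CellTiter-Glo luminescence after a minimum 48 h, 37 C compound exposure with 20 nM CPT in Tdp1-knockout DT40 cells stably expressing hTDP1, seeded 400/well; qHTS titration format.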
A number is an active result; . = inactive; ? = inconclusive; / = no result shown; ! = not confirmed by another sample; [ ] = remark or other dose. Calls follow the shape of the dose curve; as a rule, active = well fitted curve in the direction sought with a large enough effect; inconclusive = small, poorly fitted or top-dose-only effect, or another doubt; inactive = no such curve, though single readings can be large; an effect the other way counts as inactive or inconclusive.

SMILES	KB-V1 cytotox	HT1080NT lethal	DT40 TDP1 no CPT	HT1080 IDH1KD tx	KB-3-1 tox	TDP1 cell CPT
Cc1noc(NS(=O)(=O)c2ccc(NC(=O)CSc3nc4ccccc4s3)cc2)c1C	.	.	.	.	.	.
CC1=CC(C)C(/C=N/n2cnnc2)C(C)C1 (stereo unspecified)	.	.	.	.	.	.
CN(C)c1ccc(/C=C/c2cccc3cc4ccccc4nc23)cc1	.	/	0.13µM	/	4.1µM	0.1µM
O=C(Cn1ncc2c([nH]c3ccccc32)c1=O)Nc1ccc(CN2CCCCC2)cc1	?	.	18µM	.	.	?
Cc1cnc(C(=O)NC(Cc2ccccc2)c2ccccc2)cn1 (stereo unspecified)	.	.	.	.	.	.
CCC(C(=O)NCCc1ccc(OC)c(OC)c1)n1nc(C)c2sc3ccccc3c2c1=O (stereo unspecified)	.	/	8.2µM	/	.	9.2µM
CCOc1ccc(-n2c(C)nc3c(cnn3-c3ccc(Cl)cc3)c2=O)cc1	.	.	.	.	.	.
Cn1ccc2c(-c3ccc(C(C)(C)C)cc3)cc3c(c21)C1CCC3O1 (stereo unspecified)	?	?	23.1µM	?	.	?
CCC(C(=O)N1CCOCC1)n1nc(C)c2sc3ccccc3c2c1=O (stereo unspecified)	.	.	.	.	.	.
O=C(CSCCc1ccccn1)Nc1ccc(Br)cn1	21µM	.	.	.	.	.
O=C1CC(=O)Nc2ccccc2N1	.	.	.	.	.	.
COc1cc(OC)cc(C(=O)NC(=S)Nc2cccnc2)c1	.	.	?	.	.	.
CC(C)c1ccc(S(=O)(=O)N2CCC(C(=O)N3CCN(c4cccc(Cl)c4)CC3)CC2)cc1	.	.	?	.	.	25.9µM
Cc1cc(=O)c2ccccc2n1Cc1ccccc1	?	.	16µM	?	.	?
CCN1CCN(S(=O)(=O)c2ccc(Cl)c(C(=O)N(C)Cc3ccccc3)c2)CC1	.	.[9.24 µM]	.	.	.	?
COC(=O)c1ccc(NC(=S)N2CCN(Cc3ccc(Cl)cc3)CC2)cc1	?	?	16µM	?	.	?
Cc1ccc(-n2ncc(C(=O)Nc3cc(Cl)ccc3C)c2C2CCNCC2)cc1C	?	.	23µM	.	.	16µM
Cc1nnc(N2CCCC(C(=O)Nc3cc(F)ccc3F)C2)c2nn(-c3ccccc3)c(C)c12 (stereo unspecified)	.	.	23µM	.	.	13µM
Cc1cc2[nH]c(=O)c(=O)[nH]c2cc1S(=O)(=O)Nc1ccccc1F	?	.	.	.	.	.
COc1cc(-c2cc3n(C)c(C)c(CCC(=O)NCc4ccccc4)c(=O)n3n2)cc(OC)c1OC	/	/	.	/	/	15µM
Cc1c(C(=O)Nc2ccccc2)sc2nc(-c3ccccc3)cn12	?	.	?	.	.	18µM
CCN(CC)CCCNC(=O)c1cc2nc3c(c(C(F)(F)F)n2n1)CCc1ccccc1-3	.	?	?	?	.	?
O=C(CCn1c(=O)c2cccn2c2ccccc21)Nc1ccc(F)cc1	.	?	11.6µM!	?	.	?
COc1ccc(C(CC(=O)Nc2cc(C)ccn2)N2Cc3ccccc3C2=O)cc1 (stereo unspecified)	?	.	13µM	.	.	?
COc1ccc(OC)c(NC(=O)Cn2cnc3sc(C)c(S(=O)(=O)N4CCN(c5ccccc5OC)CC4)c3c2=O)c1	.	/	?	/	.	21µM
COc1ccc(/C=C/C(=O)Nc2nc3n(n2)C(c2ccc(F)cc2)C=C(c2ccccc2)N3)cc1 (stereo unspecified)	.	/	3.66µM	/	.	5.17µM
O=C(NC12CC3CC(CC(C3)C1)C2)N1CCC(O)(c2ccc3c(c2)OCO3)CC1	.	.	15µM	.	.	7.3µM
Cc1ccc(C(=O)NCCC2=CCCCC2)cc1S(=O)(=O)N1CCCCC1	?	?	?	.	?	?
CCOc1ccc(C2NC(=O)c3sc(=S)n(-c4ccccc4)c3N2)cc1 (stereo unspecified)	.	.	?	.	.	.

Screening data from PubChem BioAssay.
